Test results reported in PubChem BioAssay (NCI).
Compounds without any hit were thinned out: in the full panel of roughly 79,000, 15% have a hit. Rule as the data show it: active = growth inhibition above about 70%; inactive = the rest.

How the values were obtained:
[1] = NCI Yeast Anticancer Drug Screen. Data for the rad50 strain (AID 155);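 also: 0% = growth of vehicle-only cultures of the same strain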; conditions: S. cerevisiae rad50 strain growth inhibition; at 50.0 µM; hits give high values
How it was run: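 A DNA repair-deficient yeast mutant serves as the test organism; compound-induced growth inhibition is calculated against vehicle-treated cells.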

[2] = NCI Yeast Anticancer Drug Screen. Data for the mec2-1 strain (AID 157); conditions: S. cerevisiae mec2-1 strain, at 50.0 µM, hits give high values
How it was run: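 Each compound was tested on mec2-1 yeast, a strain altered in DNA damage repair or cell cycle control. Growth inhibition is reported relative to vehicle.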

[3] = NCI Yeast Anticancer Drug Screen. Data for the sgs1 mgt1 strain (AID 161);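 also: 0% = growth of cultures given vehicle only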; conditions: S. cerevisiae sgs1 mgt1 strain, at 50.0 µM, hits give high values
How it was run: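 Read-out: growth inhibition vs vehicle controls. Cells: mutant yeast strain deficient in DNA damage repair.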

[4] = NCI Yeast Anticancer Drug Screen. Data for the cln2 rad14 strain (AID 165);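 also: 0% = growth equal to vehicle treated cultures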; conditions: S. cerevisiae cln2 rad14 strain, at 50.0 µM, hits give high values
How it was run: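 Test compounds were added to cln2 rad14 yeast cultures; inhibition of growth was then determined by comparison with vehicle treatment.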

[5] = NCI Yeast Anticancer Drug Screen. Data for the bub3 strain (AID 167); conditions: S. cerevisiae bub3 mutant strain, at 50.0 µM, hits give high values
How it was run: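 Inhibition values come from growth of compound-treated mutant yeast normalised to vehicle-treated controls.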

[6] = NCI Yeast Anticancer Drug Screen. Data for the mlh1 rad18 strain (AID 175); conditions: S. cerevisiae mlh1 rad18 strain growth inhibition; at 50.0 µM; hits give high values
How it was run: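 Inhibition values reflect reduced growth of mutant yeast versus vehicle-treated controls following compound exposure; the mutations affect DNA damage repair.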

Measured: growth inhibition

CC(=O)C1C(=O)C(=O)N(c2cccc([N+](=O)[O-])c2)C1=O (configuration not stated)
inactive: [1] -40% | [2] -23.9% | [3] -8.75% | [4] -9.3% | [5] -23.4% | [6] -54.3%

Nc1nc(N)nc(N2CCCCC2)n1
inactive: [1] -23.3% | [2] -5.75% | [3] -16.4% | [4] -41.2% | [5] -4.25% | [6] -19.9%

COc1cc(CC#N)c([N+](=O)[O-])cc1OC
inactive: [1] -3.15% | [2] -22.1% | [3] -12.8% | [4] -39% | [5] -14.2% | [6] 0.4%

COc1ccc(Nc2cc(Cl)ccc2C(=O)O)cn1
inactive: [1] 4.25% | [2] 0.6% | [3] -6.95% | [4] 17.9% | [5] 5.3% | [6] -4.55%

NC(CO)(CO)c1ccccc1
inactive: [1] 34.4% | [2] 13.1% | [3] 10.5% | [4] 20% | [5] 17.5% | [6] 29.9%

CC(C)=CCC[C@@H](C)[C@H]1CC[C@@]2(C)C3=C(CC[C@]12C)[C@@]1(C)CC[C@H](O)C(C)(C)[C@@H]1CC3
inactive: [1] 12.7% | [2] -24.8% | [3] 21.8% | [4] 9.85% | [5] 11.7% | [6] -7.3%

OC(CCN1CCCCC1)(c1ccccc1)c1ccccc1
inactive: [1] -29.6% | [2] -21.9% | [3] -41.5% | [4] 16.4% | [5] -20.2% | [6] -18.4%

COc1nc2ccccc2s1
inactive: [1] 18.6% | [2] -15.2% | [3] 13.1% | [4] 10.9% | [5] 1.5% | [6] 22.4%

Oc1ccc2ccccc2c1CN1CCOCC1
inactive: [1] 26.9% | [2] 5.4% | [3] 32.9% | [4] 27.9% | [5] 15.1% | [6] 19%

CCOC(=O)CNC
inactive: [1] 3.55% | [2] -3.25% | [3] -12.7% | [4] -4.5% | [5] 10.3% | [6] -10.9%

COC(C(=O)C(O)C(C)O)C1Cc2cc3cc(OC4CC(OC5CC(O)C(O)C(C)O5)C(O)C(C)O4)c(C)c(O)c3c(O)c2C(=O)C1OC1CC(OC2CC(O)C(OC3CC(C)(O)C(O)C(C)O3)C(C)O2)C(O)C(C)O1 (configuration not stated)
inactive: [1] -6.6% | [2] -23.4% | [3] -12.5% | [4] 6.95% | [5] -11.2% | [6] 11.8%

CCOP(=O)(OCC)/C(=C\N1C(=O)CC(=O)NC1=S)C(=O)OC
inactive: [1] -29.9% | [2] -31.4% | [3] -18.9% | [4] 7.6% | [5] -6.45% | [6] -5.55%

S=C(Sc1ccc(Cl)cc1)Sc1ccc(Cl)cc1
inactive: [1] 46.5% | [2] 19.9% | [3] 54% | [4] 23.1% | [5] 29.6% | [6] 24.1%

Cn1c(=O)[nH]c2ccccc2c1=O
inactive: [1] -1% | [2] 4.5% | [3] -2.1% | [4] 0.7% | [5] 6.85% | [6] 5.05%

C=CC(=O)OC1CCC(C(C)(C)CC)CC1 (configuration not stated)
inactive: [1] 39.9% | [2] 14.1% | [3] -12.9% | [4] -22.7% | [5] -8.15% | [6] -18.5%

CC(=O)OC/C(C)=C\CC(C)COC(C)=O (configuration not stated)
inactive: [1] -9.25% | [2] 3.35% | [3] 14.4% | [4] 2.4% | [5] -18.6% | [6] -0.75%

Cc1cc(Nc2ccc3c(c2)OCO3)c2cc3c(cc2n1)OCO3
inactive: [1] 10.6% | [2] -9.15% | [3] -14.9% | [4] 3.8% | [5] -0.5% | [6] -42.1%

Cc1cccc(C)c1NC(=S)/N=C\c1c(O)[nH]c(=O)[nH]c1=O
inactive: [1] -67% | [2] -27.2% | [3] -32.3% | [4] -24.3% | [6] -57.2%

C=CCc1cc(OC)c(O)c(OC)c1
inactive: [1] 1.95% | [2] 1.3% | [3] -14.2% | [4] -7.55% | [5] 0.75% | [6] -0.6%

Cc1ccc(N)c(S(=O)(=O)O)c1
inactive: [1] -4.85% | [2] 4.35% | [3] 0.75% | [4] -53.9% | [5] 8.85% | [6] -13.2%

CC(=O)Nc1ccc(C(=O)c2ccc(S(=O)(=O)Nc3ccccc3)cc2)cc1
inactive: [1] 6.5% | [2] -9.15% | [3] 5.55% | [4] 16.9% | [6] -14.4%

O=C(Oc1ccccc1Cl)c1ccc(Cl)cc1Cl
inactive: [1] 2.2% | [2] 33.4% | [3] 24.9% | [4] -49.4% | [6] 48.3%

COc1ccc2c(Cl)cc(NC(=O)Nc3c(C)cccc3C)nc2c1
inactive: [1] 5.8% | [2] 1.15% | [3] 13.9% | [4] 6.65% | [6] 7.2%

Cc1onc(-c2c(F)cccc2Cl)c1-c1ncc(-c2ccc(Br)cc2)o1
inactive: [1] -13.4% | [2] -15.9% | [3] -9.75% | [4] 9.45% | [5] -15.5% | [6] 9.7%

CCOP(=O)(NC(c1ccccc1)c1ccccc1)OCC
inactive: [1] 21.9% | [2] -15.2% | [3] 30.6% | [4] 5.55% | [6] 28.8%

CCOC(=O)C(COS(C)(=O)=O)(COS(C)(=O)=O)C(=O)OCC
inactive: [1] -24.4% | [2] -22.9% | [3] -21.4% | [4] -2.05% | [5] -2.35% | [6] -6.1%

O=S1(=O)c2ccccc2Oc2ccccc21
inactive: [1] -26.2% | [2] -19.4% | [3] -23.7% | [4] 16.6% | [5] 3.4% | [6] -14.6%

COc1cccc(C(=O)NNC(=O)c2cccc3ccccc23)c1
inactive: [1] -47.2% | [2] -59.1% | [3] -26.8% | [4] -10.4% | [5] -34.2% | [6] -20.9%

CCCCCC/C=C\CCCCCCCCCc1cc(O)cc(OC)c1O
inactive: [1] -8.55% | [2] 4.45% | [3] -5.65% | [4] -9.8% | [5] -33.2% | [6] 13.2%

O=C(O)CC1=CCCCC1
inactive: [1] 23.4% | [2] -21.6% | [3] 0.9% | [4] 10.2% | [5] -4.65% | [6] 6.9%

CCCCCC(=O)OCCC1CCCCC1
inactive: [1] 25.6% | [2] 9.3% | [3] 18.7% | [4] -6.7% | [6] 31.2%

Cc1ccccc1CC(N)C(=O)O (configuration not stated)
inactive: [1] 2.95% | [2] 10.7% | [3] 2.7% | [4] -15.2% | [6] 1.85%

CCOS(=O)(=O)c1ccc([N+](=O)[O-])cc1
inactive: [1] 7.35% | [2] 5.95% | [3] 4.5% | [4] 5.15% | [6] 5.8%

Cc1ccc([N+](=O)[O-])c(C)n1
inactive: [1] 19.1% | [2] -23.1% | [3] 6.2% | [4] 27.1% | [5] -4.4% | [6] 23.4%

COc1cccc(C(=O)O)c1OC
inactive: [1] 11.2% | [2] 14.4% | [3] 6.55% | [4] 3.75% | [5] -5.35% | [6] 0%

O=C(Nc1ccc([N+](=O)[O-])cc1)C(=O)Nc1ccc([N+](=O)[O-])cc1
inactive: [1] -8.7% | [2] -24.2% | [3] 11.6% | [4] -7.55% | [6] 5.3%

O=C(NC(=S)N1CC=CCC1)c1ccccc1
inactive: [1] 13.5% | [2] 16.7% | [3] 26.4% | [4] -1.95% | [5] 45.5% | [6] 21.3%

CN(C)c1ccc2nc3ccc(=[N+](C)C)cc-3oc2c1
inactive: [1] -27.8% | [2] -12.4% | [3] -27.7% | [4] -250% | [6] -12%

Cc1ccc(C(C)C)c(OCC(=O)O)c1
inactive: [1] 15.4% | [2] 12% | [3] 24.2% | [4] 8.65% | [5] -6.85% | [6] 25.6%

Cc1ccc(NC(=O)c2ccccc2Cl)cc1
inactive: [1] 12.4% | [2] -4.35% | [3] -13.3% | [4] -42% | [6] 6.05%

CC(=O)C[n+]1ccc(C)cc1Sc1ccccc1C
inactive: [1] 8.4% | [2] -18.1% | [3] 6.85% | [4] 4.4% | [5] -3.35% | [6] 33.8%

CC(C)C(=O)OCCOc1ccc(C(C)(C)C)cc1
inactive: [1] 6.35% | [2] 3.1% | [3] 6.9% | [4] -5.2% | [6] 13.7%

Cc1cc(C)cc(OCC(=O)O)c1
inactive: [1] 16.6% | [2] 10.2% | [3] -10.6% | [4] -41% | [6] 3.4%

N#Cc1ccc(OC(=O)Nc2cc(Cl)cc(Cl)c2)cc1
inactive: [1] -6.5% | [2] -21.9% | [3] -3.65% | [4] 12.9% | [5] -4% | [6] -3.55%

Nc1cc2c(cc1Cl)C(=O)c1ccccc1C2=O
inactive: [1] 32.4% | [2] 16.6% | [3] 9.75% | [4] -63.6% | [5] 38.4% | [6] 1.35%
